Cy5 interf NS3h: Cy5 fluorescence quenchers or enhancers, artefact control for HCV NS3 helicase inhibitor project, biochemical, ChemBridge library, Cy5 readout. Cy5-dT15 DNA with NS3h, fluorescence interference; actives lie on both sides; signal over control mean, under 1 quenches. fluorescence interference ratio at 100 µM. 16,000 compounds, 6% hits;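 active = compound fluorescence over control fluorescence at most 0.8, a quencher, or at least a set upper limit, an enhancer; inactive = ratio between 0.8 and the set upper limit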
NS3h inh CB: HCV NS3 helicase inhibitors, primary screen, biochemical, fluorescence polarization, ChemBridge library | Hepatitis C virus NS3 helicase | NS3h Cy5-dT15 DNA binding | inhibition, % at 100 µM | 16,000 compounds, 1.6% hits | AID 687043, 2013;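 active = inhibition above the average over every tested compound plus 3 SD, cut at about 40% in these data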
* marks the source's active call; other numbers are inactive results. Hits are enriched below; roughly 7.6% of the tested compounds scored in any of these assays.

SMILES | Cy5 interf NS3h | NS3h inh CB
CCOc1ccc(C2=C/C(=C/c3cccs3)C(=O)O2)cc1 | 0.99 | 43.8*
Nc1nnc(SCc2ccc([N+](=O)[O-])cc2)s1 | 0.719* | 11.4
Cc1ccccc1N1CC(C(=O)OCC(=O)c2ccc(Br)cc2)CC1=O (stereo not drawn) | 0.977 | 4.2
CC(CC(=O)Nc1ccccc1)c1ccccc1 (stereo not drawn) | 0.947 | -6.5
Cc1ccc(OCc2nnc(NC(=O)c3cccs3)s2)cc1 | 1.06 | 4.1
O=C(/C=C/c1cccc([N+](=O)[O-])c1)Nc1ccc2oc(-c3ccccc3F)nc2c1 | 0.775* | -4.4
CCOc1ccc(/C=C2\C(=O)NC(=S)N(c3cccc(Br)c3)C2=O)cc1Cl | 0.99 | 12.6
CCc1ccc(NC(=O)CN2C(=O)c3ccccc3C2=O)cc1 | 1.05 | 7.4
Cc1ccc(-c2ccc(/C=C3\SC(=S)NC3=O)o2)c([N+](=O)[O-])c1 | 0.886 | 20.0
CC(=O)N(C)N1c2ccccc2CCc2ccccc21 | 1.07 | 4.5
COc1ccc(CN2CCN(Cc3cccc(Br)c3)CC2)c(OC)c1OC | 1.06 | -3.9
O=C(O/N=C\c1ccc([N+](=O)[O-])cc1)c1cccs1 | 0.754* | 3.1
CC(C)CN1C(=O)/C(=C/c2cccc3ccccc23)SC1=S | 0.928 | 18.8
CCOc1ccc(/C=C2\C(=O)NC(=S)N(c3ccc(Br)cc3)C2=O)cc1Cl | 1.01 | 5.0
O=C1NN(c2ccccc2)C(=O)/C1=C/c1cccn1-c1ccc([N+](=O)[O-])cc1 | 0.607* | 29.9
COc1cccc(NC(=O)COc2ccc(C(C)(C)c3ccccc3)cc2)c1 | 0.927 | -6.7
CCOc1cc(/C=C2\SC(N)=NC2=O)cc(Br)c1OS(=O)(=O)c1ccc([N+](=O)[O-])cc1 | 0.978 | 5.1
Cc1ccc(C(=O)N/C(=C\c2ccco2)C(=O)Nc2ccccc2C)cc1 | 1.01 | 7.9
COc1ccc(-c2nc3ccccc3nc2N2CCOCC2)cc1 | 1 | -1.6
CC(C)CN1C(=O)c2ccc(C(=O)Nc3c[nH]c(=O)[nH]c3=O)cc2C1=O | 0.664* | 5.9
CC(=O)N1c2ccccc2CC(N2CCCCC2)c2ccccc21 (stereo not drawn) | 0.76* | 8.7
Cc1ccccc1N1C(=O)/C(=C/c2cc(C)n(-c3cccnc3)c2C)C(=O)NC1=S | 0.967 | 10.0
COc1cc(-c2cc(C(F)(F)F)n3ncc(C(=O)Nc4cccc5ccccc45)c3n2)cc(OC)c1OC | 1.08 | -0.6
CCCOc1cccc(C(=O)Nc2ccc(Br)cc2C(=O)O)c1 | 1.08 | 1.2
O=C(c1cc2n(n1)C(C(F)(F)F)CC(c1ccc(Cl)cc1)N2)N1CCN(c2ccccc2)CC1 (stereo not drawn) | 0.926 | 24.2
SMILES | Cy5 interf NS3h | NS3h inh CB
CC(NC(=O)c1cc2nc(-c3ccco3)cc(C(F)(F)F)n2n1)C1CC2CCC1C2 (stereo not drawn) | 0.699* | 19.5
NNC(=Nc1ccccc1)c1ccccn1 | 0.946 | 3.8
N#C/C(=C/c1ccc(-c2cc(Cl)ccc2Cl)o1)C(=O)O | 1.17 | -15.7
O=C(COc1ccccc1)C(=C(O)c1ccccc1)c1nc2ccccc2[nH]1 | 1.36* | -23.0
Cc1cc(C)c(/C=N\O)c(C)c1/C=N\O | 0.689* | -0.6
COc1ccc(N(CC(=O)Nc2c(C)n(C)n(-c3ccccc3)c2=O)S(=O)(=O)c2ccccc2)c(OC)c1 | 1.03 | 2.5
COc1ccccc1N1C(=O)S/C(=C\c2cccc(Br)c2)C1=O | 0.98 | -0.9
Clc1cccc(Nc2nc3c(s2)CCCC3)c1 | 0.757* | 16.4
O=C(/C=C/c1ccco1)Nc1ccc(Br)cn1 | 0.95 | -1.9
CC1(C)Cc2ccccc2-c2nc(NN)n(Cc3ccccc3)c(=O)c21 | 0.868 | 11.0
Cc1ccc(C(=O)N/C(=C\c2cccc([N+](=O)[O-])c2)C(=O)Nc2ccc(C)c(C)c2)cc1 | 1.2* | 1.6
O=C(c1nn2c(C(F)(F)F)cc(-c3ccccc3)nc2c1Cl)N1CCCC1 | 0.928 | 9.4
COc1cc(/C=C2/C(=O)NC(=S)N(c3ccccc3F)C2=O)ccc1OCc1ccc(C(=O)O)cc1 | 1.06 | 9.3
N=c1n(CCO)c2ccccc2n1/N=C\c1ccc([N+](=O)[O-])cc1 | 0.965 | 6.8
CSc1ccc(S(=O)(=O)N(CC(=O)Nc2cc(C)cc(C)c2)c2ccc(C)cc2)cc1 | 1.02 | 5.8
Cn1c(-c2ccc(-c3nc4cnccc4n3C)cc2)nc2cnccc21 | 1.21* | -2.2
O=C1CCCC2=C1C(c1ccc(OCc3ccccc3)cc1)C1=C(CCCC1=O)O2 | 0.91 | 9.2
O=C(CN(c1cccc(Br)c1)S(=O)(=O)c1ccccc1)NCCc1ccccc1 | 0.996 | 9.0
CCOc1ccccc1NC(=O)CN1C(=O)/C(=C\c2cc(OC)c(OC)c(OC)c2)SC1=S | 1.17 | 3.8
O=C1NC(=Nc2ccccc2)S/C1=C/c1ccc(O)cc1 | 1.28* | 8.2
COc1ccc(C2N(c3ccccc3)CCN2c2ccccc2)cc1O | 0.753* | 10.6
O=C(CSc1nc2ccccc2o1)c1ccc(-c2ccccc2)cc1 | 0.628* | 2.2
CC1CCCC(C)N1C(=O)c1nn2c(c1Cl)NC(c1cccs1)CC2C(F)(F)F (stereo not drawn) | 0.988 | 9.4
CC(C)CCOc1ccc(C(=O)Nc2sc3c(c2C#N)CC(C)(C)OC3)cc1 | 1.11 | 1.9
CC1=NN(c2nc(-c3ccccc3)cc(-c3ccc(C)cc3)n2)C(=O)C1 | 1.1 | -0.7
SMILES | Cy5 interf NS3h | NS3h inh CB
CC(=O)C1=C(C)N=c2s/c(=C/c3ccc(N(C)C)cc3)c(=O)n2C1c1ccccc1 (stereo not drawn) | 0.887 | 18.8
CC(C)(C)C(=O)/C=C(N)\C=C\c1ccccc1 | 0.636* | 11.5
COc1cc(C=C2C(=O)N(C)C(=O)N(C)C2=O)cc(Br)c1OCc1ccccc1 | 0.975 | 32.4
CN(C)c1ccc(/C=C2/C(=O)NN(c3cccc(Cl)c3)C2=O)cc1 | 0.956 | -8.6
COc1ccccc1NC(=O)c1c(O)c2ccccc2[nH]c1=O | 1.12 | 8.9
Cn1c(=O)cc(-c2ccccc2)c2ccccc21 | 0.692* | 14.1
COCCNC(=O)c1ccc([N+](=O)[O-])cc1 | 0.721* | 4.0
Cc1csc(NC(=O)c2c(O)c3ccccc3[nH]c2=O)n1 | 1.2* | -0.3
CC1=NN(C(=O)c2ccc([N+](=O)[O-])cc2)C(O)(c2ccc(Cl)cc2)C1 (stereo not drawn) | 0.98 | 18.2
Cc1ccc(NC(=O)CN(c2cc(Cl)cc(Cl)c2)S(C)(=O)=O)cc1 | 0.989 | 7.1
Cc1ccc(C)n1-c1cccc2cccnc12 | 0.0702* | -87.4
Cc1oc2c(CN3CCC(C)CC3)c(O)ccc2c(=O)c1-c1nc2ccccc2s1 | 0.949 | 8.8
COc1ccc(S(=O)(=O)N(CCc2ccccc2)CC(=O)NCCc2ccccc2)cc1 | 1.02 | 23.6
COc1ccc(N2C(=O)c3ccc(C(=O)Nc4ccccc4I)cc3C2=O)cc1 | 1.05 | 8.2
COc1c(Cl)cc(C(=O)Nc2c(C)cccc2C)cc1Cl | 0.973 | 10.0
O=C(NCCc1ccccc1)c1cc2nc(-c3ccc([N+](=O)[O-])cc3)cc(C(F)(F)F)n2n1 | 1.05 | 5.6
CCOC(=O)c1cnn2c(C(F)(F)F)cc(-c3ccco3)nc12 | 1.01 | 2.8
COc1ccc(CNC(=O)CSc2nc3ccccc3s2)cc1 | 0.982 | 6.8
O=C1C(=O)N(c2nncs2)C(c2ccc(F)cc2)C1=C(O)c1ccccc1 (stereo not drawn) | 0.972 | 5.8
O=S(=O)(c1ccc2c(c1)Cc1cc(S(=O)(=O)n3cnc4ccccc43)ccc1-2)n1cnc2ccccc21 | 0.644* | 8.7
O=C(Nc1ccc(O)cc1)c1ccc2c(c1)C(=O)N(c1ccc([N+](=O)[O-])cc1)C2=O | 0.65* | 0.0
O=C(c1cc2n(n1)C(C(F)(F)F)CC(c1ccc(F)cc1)N2)N1CCCC1 (stereo not drawn) | 0.747* | 7.7
CC(NS(=O)(=O)c1cccc([N+](=O)[O-])c1)C1C2CC3CC(C2)CC1C3 (stereo not drawn) | 0.953 | 8.0

Bioassay records from PubChem.
